# Data: PubChem BioAssay (NCI)
# About 79,000 compounds went through this panel and 15% of them were active in at least one assay; those are over-represented in the sample as a whole. Values without a mark were called inactive. Calls of active or inactive are those of the source. Cut-off read from the data, not from the text of the source: active = growth inhibition above about 70%; inactive = the rest.
# Legend:
# [1] = NCI Yeast Anticancer Drug Screen. Data for the wt1 strain (AID 149);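 note: 0% = growth of vehicle-treated wt1 cultures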; conditions: S. cerevisiae wt1 strain (SPY 50644) growth inhibition, active compounds read high
# Outline: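 wt1 yeast, compound-treated; % growth inhibition vs vehicle control.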
# [2] = NCI Yeast Anticancer Drug Screen. Data for the rad50EPP+ strain (AID 151);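 note: 0% = growth of vehicle-treated control cultures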; conditions: S. cerevisiae rad50 mutant strain, active compounds read high
# Outline: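 Yeast strain carrying rad50 alteration (rad50EPP+) exposed to compounds; growth inhibition measured relative to vehicle-treated controls.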
# [3] = NCI Yeast Anticancer Drug Screen. Data for the mgt1 strain (AID 153); conditions: S. cerevisiae mgt1 mutant growth inhibition, active compounds read high
# Outline: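 Yeast mgt1 strain (DNA repair/cell-cycle alteration panel) exposed to compounds; growth inhibition measured relative to vehicle-treated controls.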
# [4] = NCI Yeast Anticancer Drug Screen. Data for the rad50 strain (AID 155);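 note: 0% = growth of vehicle-only cultures of the same strain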; conditions: S. cerevisiae rad50 strain growth inhibition, active compounds read high
# Outline: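 Genetically altered yeast (DNA repair pathway); compound treatment; growth inhibition vs vehicle ctrl.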
# [5] = NCI Yeast Anticancer Drug Screen. Data for the mec2-1 strain (AID 157); conditions: S. cerevisiae mec2-1 strain, active compounds read high
# Outline: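 mec2-1 yeast strain, carrying an alteration in DNA damage repair or cell cycle control, was exposed to compounds; growth inhibition was measured relative to vehicle-treated controls.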
# [6] = NCI Yeast Anticancer Drug Screen. Data for the rad14 strain (AID 159);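 note: 0% = growth of vehicle-treated control cultures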; conditions: S. cerevisiae rad14 strain growth inhibition, active compounds read high
# Outline: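 Test compounds were applied to a repair-deficient yeast strain. Its growth was then compared with that of cultures given vehicle alone, and inhibition was expressed relative to those controls.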
# [7] = NCI Yeast Anticancer Drug Screen. Data for the sgs1 mgt1 strain (AID 161);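 note: 0% = growth of cultures given vehicle only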; conditions: S. cerevisiae sgs1 mgt1 strain, active compounds read high
# Outline: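 Compounds are added to genetically altered yeast, and growth is compared with cultures given vehicle alone to give percent inhibition.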
# [8] = NCI Yeast Anticancer Drug Screen. Data for the CLN2oe strain (AID 163);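 note: 0% = growth of vehicle-only control cultures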; conditions: S. cerevisiae CLN2oe strain, active compounds read high
# Outline: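 Yeast cells carrying a defined cell-cycle control alteration were exposed to test compounds. Growth inhibition was scored against vehicle-treated control cultures.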
# [9] = NCI Yeast Anticancer Drug Screen. Data for the cln2 rad14 strain (AID 165);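 note: 0% = growth equal to vehicle treated cultures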; conditions: S. cerevisiae cln2 rad14 strain, active compounds read high
# Outline: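 Yeast carrying cln2 and rad14 alterations (cell cycle control and DNA damage repair) were exposed to compounds. Growth inhibition was measured against vehicle-treated controls.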
# [10] = NCI Yeast Anticancer Drug Screen. Data for the bub3 strain (AID 167); conditions: S. cerevisiae bub3 mutant strain, active compounds read high
# Outline: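 Yeast carrying a defined mutation is treated with each compound, and growth is compared with that of vehicle-exposed cells to give inhibition.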
# [11] = NCI Yeast Anticancer Drug Screen. Data for the wt2 strain (AID 169);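 note: 0% = growth of vehicle-treated yeast cultures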; conditions: S. cerevisiae wt2 strain growth inhibition, active compounds read high
# Outline: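 Yeast cells were exposed to test compounds, and growth inhibition was measured relative to vehicle-treated controls.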
# [12] = NCI Yeast Anticancer Drug Screen. Data for the mlh1 strain (AID 171);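 note: 0% = growth of vehicle-treated control cultures of the same strain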; conditions: S. cerevisiae mlh1 strain growth inhibition, active compounds read high
# Outline: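 Yeast carrying a defined genetic alteration in DNA damage repair or cell cycle control were exposed to test compounds. Growth inhibition was measured relative to vehicle-treated controls.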
# [13] = NCI Yeast Anticancer Drug Screen. Data for the sgs1 strain (AID 173);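 note: 0% = growth of vehicle-only control cultures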; conditions: S. cerevisiae sgs1 mutant, active compounds read high
# Outline: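 Yeast mutant strains carrying defined defects in DNA damage repair or cell cycle control were exposed to test compounds. Growth inhibition was scored against vehicle-treated controls.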
# [14] = NCI Yeast Anticancer Drug Screen. Data for the mlh1 rad18 strain (AID 175); conditions: S. cerevisiae mlh1 rad18 strain growth inhibition, active compounds read high
# Outline: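 Growth inhibition of the yeast strain was measured after compound exposure and expressed relative to vehicle-treated controls. The strain carries defined defects in DNA damage repair.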
# [15] = NCI Yeast Anticancer Drug Screen. Data for the rad18 strain (AID 177); conditions: S. cerevisiae rad18 mutant growth inhibition, active compounds read high
# Outline: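 Yeast carrying a defined DNA damage repair alteration were exposed to compounds. Growth inhibition was expressed relative to vehicle-treated controls.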
# [16] = at 5.0 µM (retest, dose inferred, filed as 0.5)
# [17] = at 50.0 µM (retest, dose inferred, filed as 5.0)
smiles,measurement,setting,value
CCCCCCCCCC[Se]C#N,growth inhibition,[1]; at 1.2 µM,-4%
same,growth inhibition,[1]; at 3.7 µM,2%
same,growth inhibition,[1]; at 11.0 µM,-3%
same,growth inhibition,[1]; at 33.0 µM,6%
same,growth inhibition,[1]; at 100.0 µM,48%
same,growth inhibition,[2]; at 1.2 µM,4%
same,growth inhibition,[2]; at 3.7 µM,6%
same,growth inhibition,[2]; at 11.0 µM,23%
same,growth inhibition,[2]; at 33.0 µM,76% (active)
same,growth inhibition,[2]; at 100.0 µM,97% (active)
same,growth inhibition,[3]; at 1.2 µM,-2%
same,growth inhibition,[3]; at 3.7 µM,0%
same,growth inhibition,[3]; at 11.0 µM,0%
same,growth inhibition,[3]; at 33.0 µM,16%
same,growth inhibition,[3]; at 100.0 µM,95% (active)
same,growth inhibition,[4]; at 1.2 µM,2%
same,growth inhibition,[4]; at 3.7 µM,-38%
same,growth inhibition,[4]; [16],30%
same,growth inhibition,[4]; at 11.0 µM,14%
same,growth inhibition,[4]; at 33.0 µM,52%
same,growth inhibition,[4]; [17],99% (active)
same,growth inhibition,[4]; at 50.0 µM,99.4% (active)
same,growth inhibition,[4]; at 100.0 µM,97% (active)
same,growth inhibition,[5]; at 1.2 µM,1%
same,growth inhibition,[5]; at 3.7 µM,4%
same,growth inhibition,[5]; [16],30%
same,growth inhibition,[5]; at 11.0 µM,6%
same,growth inhibition,[5]; at 33.0 µM,19%
same,growth inhibition,[5]; [17],99% (active)
same,growth inhibition,[5]; at 50.0 µM,99.6% (active)
same,growth inhibition,[5]; at 100.0 µM,77% (active)
same,growth inhibition,[6]; at 1.2 µM,-1%
same,growth inhibition,[6]; at 3.7 µM,-2%
same,growth inhibition,[6]; at 11.0 µM,4%
same,growth inhibition,[6]; at 33.0 µM,31%
same,growth inhibition,[6]; at 100.0 µM,99% (active)
same,growth inhibition,[7]; [16],46%
same,growth inhibition,[7]; [17],99% (active)
same,growth inhibition,[7]; at 50.0 µM,99.3% (active)
same,growth inhibition,[8]; at 1.2 µM,-1%
same,growth inhibition,[8]; at 3.7 µM,0%
same,growth inhibition,[8]; at 11.0 µM,-4%
same,growth inhibition,[8]; at 33.0 µM,-7%
same,growth inhibition,[8]; at 100.0 µM,-3%
same,growth inhibition,[9]; [16],15%
same,growth inhibition,[9]; [17],99% (active)
same,growth inhibition,[9]; at 50.0 µM,97.3% (active)
same,growth inhibition,[10]; at 1.2 µM,0%
same,growth inhibition,[10]; at 3.7 µM,-2%
same,growth inhibition,[10]; [16],4%
same,growth inhibition,[10]; at 11.0 µM,-2%
same,growth inhibition,[10]; at 33.0 µM,5%
same,growth inhibition,[10]; [17],99% (active)
same,growth inhibition,[10]; at 50.0 µM,99.5% (active)
same,growth inhibition,[10]; at 100.0 µM,90% (active)
same,growth inhibition,[11]; at 1.2 µM,-2%
same,growth inhibition,[11]; at 3.7 µM,7%
same,growth inhibition,[11]; at 11.0 µM,-1%
same,growth inhibition,[11]; at 33.0 µM,-2%
same,growth inhibition,[11]; at 100.0 µM,79% (active)
same,growth inhibition,[12]; at 1.2 µM,-1%
same,growth inhibition,[12]; at 3.7 µM,0%
same,growth inhibition,[12]; at 11.0 µM,6%
same,growth inhibition,[12]; at 33.0 µM,26%
same,growth inhibition,[12]; at 100.0 µM,90% (active)
same,growth inhibition,[13]; at 1.2 µM,-1%
same,growth inhibition,[13]; at 3.7 µM,1%
same,growth inhibition,[13]; at 11.0 µM,13%
same,growth inhibition,[13]; at 33.0 µM,54%
same,growth inhibition,[13]; at 100.0 µM,96% (active)
same,growth inhibition,[14]; [16],51%
same,growth inhibition,[14]; [17],99% (active)
same,growth inhibition,[14]; at 50.0 µM,99.3% (active)
same,growth inhibition,[15]; at 1.2 µM,4%
same,growth inhibition,[15]; at 3.7 µM,6%
same,growth inhibition,[15]; at 11.0 µM,18%
same,growth inhibition,[15]; at 33.0 µM,63%
same,growth inhibition,[15]; at 100.0 µM,98% (active)
CC12CCC(C1)C(C)(C)C2OC(=O)c1ccccc1N (stereo unspecified),growth inhibition,[1]; at 1.2 µM,-1%
same,growth inhibition,[1]; at 3.7 µM,-1%
same,growth inhibition,[1]; at 11.0 µM,-4%
same,growth inhibition,[1]; at 33.0 µM,-13%
same,growth inhibition,[1]; at 100.0 µM,14%
same,growth inhibition,[2]; at 1.2 µM,6%
same,growth inhibition,[2]; at 3.7 µM,5%
same,growth inhibition,[2]; at 11.0 µM,0%
same,growth inhibition,[2]; at 33.0 µM,7%
same,growth inhibition,[2]; at 100.0 µM,1%
same,growth inhibition,[3]; at 1.2 µM,-3%
same,growth inhibition,[3]; at 3.7 µM,0%
same,growth inhibition,[3]; at 11.0 µM,-5%
same,growth inhibition,[3]; at 33.0 µM,-9%
same,growth inhibition,[3]; at 100.0 µM,5%
same,growth inhibition,[4]; at 1.2 µM,9%
same,growth inhibition,[4]; at 3.7 µM,6%
same,growth inhibition,[4]; [16],-6%
same,growth inhibition,[4]; at 11.0 µM,7%
same,growth inhibition,[4]; at 33.0 µM,30%
same,growth inhibition,[4]; [17],50%
same,growth inhibition,[4]; at 50.0 µM,-5.6%
same,growth inhibition,[4]; at 100.0 µM,61%
same,growth inhibition,[5]; at 1.2 µM,-1%
same,growth inhibition,[5]; at 3.7 µM,-2%
same,growth inhibition,[5]; [16],-26%
same,growth inhibition,[5]; at 11.0 µM,-6%
same,growth inhibition,[5]; at 33.0 µM,1%
same,growth inhibition,[5]; [17],-26%
same,growth inhibition,[5]; at 50.0 µM,2.7%
same,growth inhibition,[5]; at 100.0 µM,39%
same,growth inhibition,[6]; at 1.2 µM,7%
same,growth inhibition,[6]; at 3.7 µM,2%
same,growth inhibition,[6]; at 11.0 µM,-6%
same,growth inhibition,[6]; at 33.0 µM,4%
same,growth inhibition,[6]; at 100.0 µM,17%
same,growth inhibition,[7]; [16],-5%
same,growth inhibition,[7]; [17],56%
same,growth inhibition,[7]; at 50.0 µM,10.8%
same,growth inhibition,[8]; at 1.2 µM,-1%
same,growth inhibition,[8]; at 3.7 µM,-2%
same,growth inhibition,[8]; at 11.0 µM,-3%
same,growth inhibition,[8]; at 33.0 µM,14%
same,growth inhibition,[8]; at 100.0 µM,61%
same,growth inhibition,[9]; [16],-2%
same,growth inhibition,[9]; [17],32%
same,growth inhibition,[9]; at 50.0 µM,-8.95%
same,growth inhibition,[10]; at 1.2 µM,0%
same,growth inhibition,[10]; at 3.7 µM,3%
same,growth inhibition,[10]; [16],12%
same,growth inhibition,[10]; at 11.0 µM,9%
same,growth inhibition,[10]; at 33.0 µM,23%
same,growth inhibition,[10]; [17],80% (active)
same,growth inhibition,[10]; at 50.0 µM,18%
same,growth inhibition,[10]; at 100.0 µM,79% (active)
same,growth inhibition,[11]; at 1.2 µM,-10%
same,growth inhibition,[11]; at 3.7 µM,-8%
same,growth inhibition,[11]; at 11.0 µM,-21%
same,growth inhibition,[11]; at 33.0 µM,-8%
same,growth inhibition,[11]; at 100.0 µM,7%
same,growth inhibition,[12]; at 1.2 µM,2%
same,growth inhibition,[12]; at 3.7 µM,-1%
same,growth inhibition,[12]; at 11.0 µM,-5%
same,growth inhibition,[12]; at 33.0 µM,11%
same,growth inhibition,[12]; at 100.0 µM,38%
same,growth inhibition,[13]; at 1.2 µM,-11%
same,growth inhibition,[13]; at 3.7 µM,0%
same,growth inhibition,[13]; at 11.0 µM,-24%
same,growth inhibition,[13]; at 33.0 µM,-10%
same,growth inhibition,[13]; at 100.0 µM,36%
same,growth inhibition,[14]; [16],14%
same,growth inhibition,[14]; [17],82% (active)
same,growth inhibition,[14]; at 50.0 µM,-2.55%
same,growth inhibition,[15]; at 1.2 µM,3%
same,growth inhibition,[15]; at 3.7 µM,5%
same,growth inhibition,[15]; at 11.0 µM,4%
same,growth inhibition,[15]; at 33.0 µM,9%
same,growth inhibition,[15]; at 100.0 µM,54%
